Results reported in PubChem BioAssay AID720706 (Broad Institute, 2013).
In all, about 350,000 compounds went through this assay and about 5,500 (1.6%) were called active.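 Rule for the calls: active = significant combined selectivity score with lowered wild-type GFP, culture density cut under 30%, mutant RFP and density less affected; inactive = any of these conditions unmet.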 The list comes from a sample in which actives are over-represented; it also holds similar structures and randomly drawn compounds.

Test: GFP drop in mixed WT/humanized-ribosome E. coli culture – GFP/RFP fluorescence, OD600, single point, bacterial rRNA inhibitor project, primary screen (AID 720706)
Details: E. coli WT GFP vs humanized-ribosome RFP mutants, 24 h; GFP signal change (wild-type ribosome): stronger effect = lower value, DMSO median 0, no signal -100; OD600 change: measured here: OD600 growth, DMSO median 0, no signal -100; RFP signal change: measured here: RFP humanized mutant strains, DMSO median 0, no signal -100, concentration not given here

| SMILES | GFP signal change (wild-type ribosome) | OD600 change | RFP signal change |
| --- | --- | --- | --- |
| COc1ccc2c(c1)c1ncn(Cc3ccccn3)c(=O)c1n2C | -22.5% (active) | -10.5% | -3.41% |
| Cc1noc(C)c1COc1ccc(C(=O)NCCOc2ccccc2)cc1 | -5.24% (inactive) | -2.29% | -0.784% |
| C[C@H]1CCCCO[C@H](CN(C)S(=O)(=O)c2ccc(Cl)cc2)[C@@H](C)CN([C@@H](C)CO)C(=O)c2cc(NC(=O)Nc3ccc4c(c3)OCO4)ccc2O1 | 2.33% (inactive) | 1.85% | -3.19% |
| C[C@H](CO)N1C[C@H](C)[C@H](CN(C)S(C)(=O)=O)Oc2ncc(C3=CCCC3)cc2C1=O | 4.58% (inactive) | 6.67% | -1.55% |
| COC(=O)CSc1nnc(NC(=O)CCc2ccccc2)s1 | 7.96% (inactive) | 5.71% | -0.746% |
| C/C=C/c1cccc(-c2nc(C(=O)NCCN3CCCC3)cc3c2[C@@H](CCO)N([S@](=O)C(C)(C)C)C3)c1 | 6.3% (inactive) | -2.18% | -0.457% |
| CC(CN1CCOCC1)OC(=O)c1ccc(C(C)(C)C)cc1 (stereo unspecified) | -5.42% (inactive) | -0.13% | 2.33% |
| C[C@@H]1CN([C@@H](C)CO)C(=O)c2cc(NC(=O)Nc3ccc(C(F)(F)F)cc3)ccc2O[C@@H]1CN(C)Cc1ccncc1 | 8.75% (inactive) | -38.7% | 31.2% |
| CO[C@@H](CN(C)C(=O)c1cnccn1)[C@H](C)CN([C@H](C)CO)S(=O)(=O)c1ccc(C)cc1 | 1.87% (inactive) | 2.69% | -1.48% |
| N#C[C@H]1[C@@H](c2ccc(C#CC3CCCC3)cc2)[C@H](CO)N1C(=O)Nc1ccc(F)cc1 | -20.3% (inactive) | -36.1% | 20.2% |
| CCOCCCNC(=O)C1(O)c2cc(Br)ccc2NC(=O)N1c1ccc(C)c(C)c1 (stereo unspecified) | 4.8% (inactive) | 3.91% | 0.676% |
| COc1ccc(NC(=O)N(C)C[C@@H]2OCCCC[C@@H](C)Oc3ccc(NS(C)(=O)=O)cc3C(=O)N([C@@H](C)CO)C[C@H]2C)cc1 | -0.988% (inactive) | -5.29% | 0.0065% |
| Cc1ccccc1OCCC(=O)OCC(=O)NC(C)c1ccccc1 (stereo unspecified) | -11.5% (inactive) | -7.58% | 0.763% |
| COCCNC(=O)/C(C#N)=C/c1cccc(OCc2ccccc2)c1 | -27.3% (active) | -3.28% | -7.68% |
| Cc1ccc(-c2cnc3c(c2)C(=O)N([C@H](C)CO)C[C@H](C)[C@@H](CN(C)S(C)(=O)=O)O3)cc1 | 2.09% (inactive) | 1.04% | 1.43% |
| O=S(=O)(NCCc1ccc(F)cc1)c1cccc2cccnc12 | -26.1% (inactive) | -23% | -1.09% |

| SMILES | GFP signal change (wild-type ribosome) | OD600 change | RFP signal change |
| --- | --- | --- | --- |
| COc1ccc(C(=O)COC(=O)c2c(C)noc2C)cc1Cl | 0.365% (inactive) | -1.69% | 4.01% |
| COc1ccc(CN2[C@H](CO)[C@@H]3c4ccccc4N(C(=O)C4CC4)C[C@@H]32)cc1 | -9.79% (inactive) | -9.13% | -1.21% |
| COc1ccc(NC(=O)CN(C)S(=O)(=O)c2ccccc2)cc1OC | -21.4% (active) | -15.8% | 5.68% |
| COc1ccccc1-c1cnc2c(c1)C(=O)N([C@@H](C)CO)C[C@H](C)[C@@H](CN(C)C(C)=O)O2 | 3.59% (inactive) | 4.33% | -1.79% |
| COc1ccc(-c2nn(-c3ccccc3)cc2/C=C\C(=O)N2CCOCC2)cc1[N+](=O)[O-] | -3.42% (inactive) | 3.96% | -1.95% |
| CCc1nc2ccccc2c(C(=O)OC2CCCCC2=O)c1C (stereo unspecified) | -34.4% (active) | -20.5% | 3.94% |
| O=C(C[C@@H]1CC[C@H](NC(=O)C2CCC2)[C@@H](CO)O1)NC1CCCCC1 | 3% (inactive) | 3.16% | -1.22% |
| C[C@@H]1CCCCO[C@@H](CN(C)S(=O)(=O)c2cccs2)[C@H](C)CN([C@H](C)CO)C(=O)c2cc(NC(=O)CCCN(C)C)ccc2O1 | 0.863% (inactive) | 4.81% | -0.962% |
| COc1ccc(CCNC(=O)Cc2ccc(C)cc2)cc1OC | 1.64% (inactive) | 11.3% | -4.01% |
| Cc1cc(N2CCN(C)CC2)nc2ccc(NC(=S)N3CCOCC3)cc12 | 2.14% (inactive) | 1.93% | -1.37% |
| Cc1ccc(-c2c[n+](CC(=O)Nc3ccccc3)c3n2CCC3)cc1 | -22.1% (active) | -5.22% | 8.16% |
| CCOC(=O)CSC1=C(C#N)C(c2ccco2)C(C(=O)OCc2ccccc2)=C(C)N1 (stereo unspecified) | -26.5% (active) | -14.3% | -3.21% |
| CC(C)C#Cc1ccc2c(c1)O[C@@H](CN(C)C(=O)CN(C)C)[C@@H](C)CN([C@H](C)CO)S2(=O)=O | 2.76% (inactive) | 1.18% | -1.07% |
| CCOc1ccc(C(C)=O)cc1COC(=O)c1cnc(Cl)c(Cl)c1 | 4.75% (inactive) | 3.34% | -2.34% |
| Cc1cc(C(=O)Nc2ccc3c(c2)C(=O)N(C)[C@@H]2CC[C@H](CC(=O)NC4CCCC4)O[C@@H]2CO3)no1 | 1.76% (inactive) | 5.25% | 2.11% |
| CCCNC(=O)N1C[C@H](C)[C@@H](OC)CN(C)C(=O)c2ccc(NS(=O)(=O)CC(F)(F)F)cc2OC[C@@H]1C | -0.684% (inactive) | 1.48% | -1.07% |
